# According to the supplement of paper PMC12632987:
# Over roughly 1,800 sequences, “median log2 fold change of GCK-ALFA target abundance (FLAG IP / Myc IP barcode read proportion)” has its median near 0.14; the lowest 2% begin near -0.84. Shown is part of a subset that was picked to be rich in the lowest values.
# T1: TRAF2, Q12933
# T1 chain: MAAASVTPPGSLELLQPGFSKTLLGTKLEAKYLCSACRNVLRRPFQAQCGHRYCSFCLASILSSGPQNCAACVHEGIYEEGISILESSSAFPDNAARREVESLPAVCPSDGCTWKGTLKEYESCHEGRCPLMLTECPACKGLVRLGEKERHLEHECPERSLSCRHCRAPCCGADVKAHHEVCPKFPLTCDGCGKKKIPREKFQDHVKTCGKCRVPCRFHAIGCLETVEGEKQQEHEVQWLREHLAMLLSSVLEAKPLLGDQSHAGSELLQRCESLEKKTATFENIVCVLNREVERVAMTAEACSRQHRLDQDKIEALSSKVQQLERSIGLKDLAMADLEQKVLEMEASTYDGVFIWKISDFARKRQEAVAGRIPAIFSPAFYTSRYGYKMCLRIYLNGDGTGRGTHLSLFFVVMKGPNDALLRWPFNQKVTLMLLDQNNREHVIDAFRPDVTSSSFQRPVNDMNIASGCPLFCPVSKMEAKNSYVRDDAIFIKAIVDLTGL
# B1: traf2_out_17_162_1640 (protein)
# chain: SPVEEFKERVEKELKELEKRVEELEEKSKKIDEYSKEELSDLIVEASEVKRRARELKQEVLAAKDLIPEEERARILKRLEEIIERAQRIAQKFYDKYLSL
# B2: traf2_out_13_95_1154 (protein)
# chain: SKELAEKIMEIADKMLDKSKEILKELLEIAKKKGKLEEEVQEALYLAETRSINEAIHKLKELAKKYPEFKEELEKAIKELEELKREAGKEVAKLIKEEKE
# B3: traf2_out_13_95_1105 (protein)
# chain: SAETAEKIMEVADEMLEKSEKLLEELLKIAKEKGKLVEEVQEALDLARYRSINEAIHKLKELAKKYPEFKEEFEATIKELEELKREAGRKVAEILKEEKE
# B4: traf2_out_13_95_1160 (protein)
# chain: SKELAKKIMEIADEMLDESEKILEELLKIAKEKGKLEKEVQEALDLARYRSINEAIHKLEELAKKYPEFKEEFEKAIKKLKELKREAGKKVAKLIKEEEE
# B5: traf2_out_17_162_1603 (protein)
# chain: SSLEKKKEELLKKKEELKEELKRLTEKLKNIEKLSKEELSDLLVEASEKKREALEALEKIEELKDELDPEEYEKLSTEFEELAEEFQRIANKFYKELEKK
# B6: traf2_out_6_156_2407 (protein)
# chain: MVEEIFEEAMKEIKELIKKLSEASEEKKISYISKIAGTFYRALQRLREAGASVEELEEFIKRMMEKIKEWLDEEGLPEDIKNLILSSLKAVGDVALEEAK
# B7: traf2_out_17_162_1641 (protein)
# chain: SAAEELRKRLLEELERLEKELKELEEKSKKIDEYTKEELSDLIVEASEARRRARELIEEVDRNRSLLDPEEYEELKKRLEEIAERLNRIAQKFYDKYLEL
# B8: traf2_out_17_162_1479 (protein)
# chain: MSIEEKVERLERELEELEEEARRLREELERLEEKSKEEITDLLVEVSEARRRALELAEEFEELAPEIGEEKARELADRAREIAEELQRIANEIYKELEKK
# Molecular target: T1, TRAF2, Q12933
# Experiment: median log2 fold change of GCK-ALFA target abundance (FLAG IP / Myc IP barcode read proportion) (log2 ratio); each designed protein is fused to an ALFA-tag nanobody in HEK293 cells to bring the named protein to FLAG-tagged glucokinase (GCK); Myc marks an untargeted standard; higher = target protein stabilised (more abundant)
# Conditions: target protein: 3xFLAG-MCP-GCK-ALFA reporter; HEK293 landing pad (RPLP)
# Outline: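 Sequencing of reverse-transcribed, amplified circular RNA barcodes from anti-FLAG and anti-Myc immunoprecipitates provided the readout for an ALFA-nanobody-fused binder library recombined into HEK293 landing-pad cells. Those cells were induced with 2 μg mL^−1 doxycycline, transfected with a plasmid expressing a FLAG-tagged target and a Myc-tagged standard, and lysed after 48 h. Target abundance is the per-binder median log2 ratio of FLAG to Myc barcode read proportions. Only barcodes at a proportion of ≥10^−7 in both replicates and binders with ≥3 barcodes per replicate were kept, with a 10^−6 pseudocount added before the two replicates were pooled.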
row,Binder,median log2 fold change
1,B1,0.0147
2,B2,-0.148
3,B3,-0.477
4,B4,-1.21
5,B5,0.253
6,B6,0.175
7,B7,0.177
8,B8,0.0731
